The record followed here is paper PMC7862700, “An all-to-all approach to the identification of sequence-specific readers for epigenetic DNA modifications on cytosine”.

What all share (test): DAPPL (digital affinity profiling via proximity ligation, sequencing); 10 mM Tris-HCl pH 7.5, 50 mM NaCl, 1 mM DTT, 4% glycerol, room temperature, 30 min; GST-TFs on glutathione beads, 16-mer random dsDNA library, 0.1% formaldehyde crosslink after washing; high values mean tight binding
One assay deals with T1, FLI1 (Homo sapiens, UniProt Q01543 1-452).
T1 sequence: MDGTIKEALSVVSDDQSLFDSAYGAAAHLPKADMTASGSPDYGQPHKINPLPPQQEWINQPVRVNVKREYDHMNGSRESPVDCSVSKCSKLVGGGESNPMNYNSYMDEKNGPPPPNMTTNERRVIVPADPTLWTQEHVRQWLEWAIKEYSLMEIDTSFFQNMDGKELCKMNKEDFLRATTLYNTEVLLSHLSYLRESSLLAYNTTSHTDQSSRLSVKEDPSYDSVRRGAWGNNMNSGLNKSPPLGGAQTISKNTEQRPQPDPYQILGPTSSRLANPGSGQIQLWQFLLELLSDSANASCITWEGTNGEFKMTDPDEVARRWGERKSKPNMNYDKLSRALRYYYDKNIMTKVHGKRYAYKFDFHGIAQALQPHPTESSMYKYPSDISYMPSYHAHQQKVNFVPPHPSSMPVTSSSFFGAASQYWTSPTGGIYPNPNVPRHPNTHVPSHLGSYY
The conditions noted are these: protein: recombinant; tags: N-terminal GST; dsDNA, one strand shown. An outline of the steps:
(§1)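 Beads coated with glutathione captured GST-fused human transcription factors that had been expressed in yeast, and the factors were then given DNA barcodes and pooled with a tag-only sample. The pools were incubated with 200 nmole of a random double-stranded 16-mer DNA library in Tris/NaCl/DTT/glycerol buffer for 30 min at room temperature, washed, crosslinked with 0.1% formaldehyde and proximity-ligated with BsaI/T4 ligase at 37 °C for 1 h. PCR amplification and Illumina NextSeq500 sequencing came last. Binding signal is each hexamer's read frequency for a factor divided by its frequency for the tag-only sample.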

In another assay the target is T2, ELK1 (Homo sapiens, UniProt P19419 1-428).
T2 sequence: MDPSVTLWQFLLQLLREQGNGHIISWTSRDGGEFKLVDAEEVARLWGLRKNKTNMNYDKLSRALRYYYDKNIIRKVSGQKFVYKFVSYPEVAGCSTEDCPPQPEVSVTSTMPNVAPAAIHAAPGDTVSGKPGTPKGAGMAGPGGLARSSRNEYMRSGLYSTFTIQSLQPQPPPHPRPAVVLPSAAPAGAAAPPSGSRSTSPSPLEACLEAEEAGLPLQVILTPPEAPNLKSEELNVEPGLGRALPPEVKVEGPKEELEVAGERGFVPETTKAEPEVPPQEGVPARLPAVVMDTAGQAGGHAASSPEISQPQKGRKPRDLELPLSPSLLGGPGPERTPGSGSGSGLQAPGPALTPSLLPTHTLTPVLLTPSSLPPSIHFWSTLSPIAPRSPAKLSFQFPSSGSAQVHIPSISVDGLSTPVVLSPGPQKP
The conditions noted are these: protein: recombinant; tags: N-terminal GST; dsDNA, one strand shown. An outline of the steps:
as §1

The next assay deals with T3, GABPA (Homo sapiens, UniProt Q06546 1-454).
T3 sequence: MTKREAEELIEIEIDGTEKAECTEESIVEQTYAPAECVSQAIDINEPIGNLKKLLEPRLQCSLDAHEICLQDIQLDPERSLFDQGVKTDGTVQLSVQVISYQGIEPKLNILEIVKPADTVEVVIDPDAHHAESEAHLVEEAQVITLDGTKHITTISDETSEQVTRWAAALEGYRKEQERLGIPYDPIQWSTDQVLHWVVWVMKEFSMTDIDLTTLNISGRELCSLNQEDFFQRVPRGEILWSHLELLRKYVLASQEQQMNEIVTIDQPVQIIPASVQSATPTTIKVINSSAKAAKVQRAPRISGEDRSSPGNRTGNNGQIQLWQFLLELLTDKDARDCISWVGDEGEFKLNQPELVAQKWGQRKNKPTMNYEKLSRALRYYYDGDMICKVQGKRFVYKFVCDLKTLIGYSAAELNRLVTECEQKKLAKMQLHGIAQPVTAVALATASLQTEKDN
The conditions noted are these: protein: recombinant; tags: N-terminal GST; dsDNA, one strand shown. An outline of the steps:
as §1

A further assay has as its target ELF1 (Homo sapiens, UniProt P32519 1-619). Particulars: protein: recombinant; tags: N-terminal GST; dsDNA, one strand shown. In a few lines: as §1
Another assay addresses SPI1 (Homo sapiens, UniProt P17947 1-270). The conditions noted are these: protein: recombinant; tags: N-terminal GST; dsDNA, one strand shown. An outline of the steps:
as §1

In a further assay the target is ETV5 (Homo sapiens, UniProt P41161 1-510). Particulars: protein: recombinant; tags: N-terminal GST; dsDNA, one strand shown. An outline of the steps:
as §1

The next assay concerns the target HSF1 (Homo sapiens, UniProt Q00613 1-529). Particulars: protein: recombinant; tags: N-terminal GST; chain copies: 3; dsDNA, one strand shown. An outline of the steps: as §1
The next assay concerns the target T4, SPIC (Homo sapiens, UniProt Q8N5J4 1-248).
T4 sequence: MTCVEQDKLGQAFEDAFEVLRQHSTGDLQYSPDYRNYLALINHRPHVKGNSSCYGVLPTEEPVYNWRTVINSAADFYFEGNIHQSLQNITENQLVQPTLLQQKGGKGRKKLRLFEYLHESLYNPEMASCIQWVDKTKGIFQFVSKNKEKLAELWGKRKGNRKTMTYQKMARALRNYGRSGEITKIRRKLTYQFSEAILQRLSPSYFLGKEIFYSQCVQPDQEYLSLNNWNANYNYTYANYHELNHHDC
Particulars: protein: recombinant; tags: N-terminal GST; dsDNA, one strand shown. An outline of the steps:
as §1

The target in the next assay is T5, ELK4 (Homo sapiens, UniProt P28324-2 1-405).
T5 sequence: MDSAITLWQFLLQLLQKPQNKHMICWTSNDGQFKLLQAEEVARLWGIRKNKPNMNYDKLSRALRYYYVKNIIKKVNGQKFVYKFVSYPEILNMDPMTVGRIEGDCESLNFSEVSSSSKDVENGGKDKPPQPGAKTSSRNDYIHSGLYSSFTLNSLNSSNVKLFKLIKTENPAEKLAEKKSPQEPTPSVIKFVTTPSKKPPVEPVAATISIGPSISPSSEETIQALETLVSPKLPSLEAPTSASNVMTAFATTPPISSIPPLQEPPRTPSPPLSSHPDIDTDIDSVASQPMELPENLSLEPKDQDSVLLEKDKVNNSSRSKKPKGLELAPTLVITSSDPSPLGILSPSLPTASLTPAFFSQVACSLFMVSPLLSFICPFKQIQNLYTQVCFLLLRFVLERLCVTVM
Particulars: protein: recombinant; tags: N-terminal GST; dsDNA, one strand shown. An outline of the steps:
as §1

Another assay addresses CRX (Homo sapiens, UniProt O43186 1-299). The conditions noted are these: protein: recombinant; tags: N-terminal GST; dsDNA, one strand shown. An outline of the steps:
as §1

Another assay deals with ETV1 (Homo sapiens, UniProt P50549 1-477). The conditions noted are these: protein: recombinant; tags: N-terminal GST; dsDNA, one strand shown. In a few lines: as §1
Sequence of ETV1 (P50549 whole entry): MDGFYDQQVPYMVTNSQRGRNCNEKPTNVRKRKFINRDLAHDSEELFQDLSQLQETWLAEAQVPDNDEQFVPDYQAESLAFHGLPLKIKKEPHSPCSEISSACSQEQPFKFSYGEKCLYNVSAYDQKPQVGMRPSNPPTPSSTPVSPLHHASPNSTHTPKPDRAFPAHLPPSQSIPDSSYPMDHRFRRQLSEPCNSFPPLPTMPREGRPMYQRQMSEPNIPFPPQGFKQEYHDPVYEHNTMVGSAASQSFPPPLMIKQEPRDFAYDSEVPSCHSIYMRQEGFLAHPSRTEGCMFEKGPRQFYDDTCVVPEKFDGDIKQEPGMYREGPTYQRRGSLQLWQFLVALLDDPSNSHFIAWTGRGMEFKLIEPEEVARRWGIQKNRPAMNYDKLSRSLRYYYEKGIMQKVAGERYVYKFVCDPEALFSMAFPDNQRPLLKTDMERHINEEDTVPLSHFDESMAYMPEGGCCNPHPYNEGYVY

Sequence of CRX (O43186 whole entry): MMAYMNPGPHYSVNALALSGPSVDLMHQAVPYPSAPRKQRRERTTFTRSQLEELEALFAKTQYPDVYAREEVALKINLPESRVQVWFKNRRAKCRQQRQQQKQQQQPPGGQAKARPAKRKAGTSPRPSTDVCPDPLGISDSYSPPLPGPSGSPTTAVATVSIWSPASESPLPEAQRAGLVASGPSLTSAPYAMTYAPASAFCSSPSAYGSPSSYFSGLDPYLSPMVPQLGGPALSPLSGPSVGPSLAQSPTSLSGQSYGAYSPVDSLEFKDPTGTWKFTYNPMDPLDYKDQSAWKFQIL
Sequence of ETV5 (P41161 whole entry): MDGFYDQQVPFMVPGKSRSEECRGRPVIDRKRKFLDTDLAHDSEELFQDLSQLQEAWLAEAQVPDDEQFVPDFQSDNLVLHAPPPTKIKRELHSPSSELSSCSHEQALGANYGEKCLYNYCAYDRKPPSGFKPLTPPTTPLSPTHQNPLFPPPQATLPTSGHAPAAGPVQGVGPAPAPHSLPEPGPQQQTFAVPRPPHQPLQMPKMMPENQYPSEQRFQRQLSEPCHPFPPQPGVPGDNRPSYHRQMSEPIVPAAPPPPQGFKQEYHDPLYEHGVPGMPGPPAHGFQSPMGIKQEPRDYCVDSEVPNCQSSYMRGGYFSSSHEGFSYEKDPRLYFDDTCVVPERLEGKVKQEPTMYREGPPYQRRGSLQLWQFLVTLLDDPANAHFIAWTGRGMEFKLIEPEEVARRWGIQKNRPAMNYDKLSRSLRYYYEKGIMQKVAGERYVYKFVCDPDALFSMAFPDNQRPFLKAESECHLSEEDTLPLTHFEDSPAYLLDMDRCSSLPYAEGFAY
Sequence of ELF1 (P32519 whole entry): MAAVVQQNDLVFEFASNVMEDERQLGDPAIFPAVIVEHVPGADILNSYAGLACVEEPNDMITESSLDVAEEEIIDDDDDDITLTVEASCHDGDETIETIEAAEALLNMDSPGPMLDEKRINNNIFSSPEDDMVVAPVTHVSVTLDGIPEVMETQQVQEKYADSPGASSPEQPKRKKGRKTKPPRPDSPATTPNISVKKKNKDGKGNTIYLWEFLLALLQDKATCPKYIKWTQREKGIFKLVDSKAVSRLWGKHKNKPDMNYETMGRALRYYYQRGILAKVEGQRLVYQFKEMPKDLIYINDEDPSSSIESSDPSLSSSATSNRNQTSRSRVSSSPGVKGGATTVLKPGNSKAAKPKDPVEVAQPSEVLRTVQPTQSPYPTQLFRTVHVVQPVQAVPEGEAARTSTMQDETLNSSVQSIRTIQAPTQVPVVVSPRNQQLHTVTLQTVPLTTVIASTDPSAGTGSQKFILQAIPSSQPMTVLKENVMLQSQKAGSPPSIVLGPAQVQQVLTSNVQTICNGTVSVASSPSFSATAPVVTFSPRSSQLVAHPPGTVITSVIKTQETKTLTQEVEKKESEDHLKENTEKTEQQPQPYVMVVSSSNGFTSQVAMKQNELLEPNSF
Sequence of HSF1 (Q00613 whole entry): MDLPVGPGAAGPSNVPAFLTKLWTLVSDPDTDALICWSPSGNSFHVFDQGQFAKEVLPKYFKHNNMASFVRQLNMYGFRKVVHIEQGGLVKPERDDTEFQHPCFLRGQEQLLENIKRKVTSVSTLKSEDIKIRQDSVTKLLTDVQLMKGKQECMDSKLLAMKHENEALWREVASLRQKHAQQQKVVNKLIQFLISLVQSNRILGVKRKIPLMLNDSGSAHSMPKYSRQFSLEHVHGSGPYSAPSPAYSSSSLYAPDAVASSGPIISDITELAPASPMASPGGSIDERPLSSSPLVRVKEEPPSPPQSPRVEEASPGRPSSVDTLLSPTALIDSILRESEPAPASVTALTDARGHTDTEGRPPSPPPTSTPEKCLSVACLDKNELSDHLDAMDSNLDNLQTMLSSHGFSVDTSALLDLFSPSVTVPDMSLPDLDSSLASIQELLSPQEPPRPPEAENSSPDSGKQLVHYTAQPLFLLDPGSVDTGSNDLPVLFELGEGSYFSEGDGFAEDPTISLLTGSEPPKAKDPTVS

With TCATAA, the binding signal in the assay with FLI1 is 1.03 fold enrichment (6-mer frequency, TF over GST control); in the assay with ELK1 it was 1.05 fold enrichment (6-mer frequency, TF over GST control); in the assay with GABPA, 1.03 fold enrichment (6-mer frequency, TF over GST control); with ELF1, 1.02 fold enrichment (6-mer frequency, TF over GST control); with SPI1, 1.06 fold enrichment (6-mer frequency, TF over GST control); in the assay with ETV5, 1.06 fold enrichment (6-mer frequency, TF over GST control). Moreover, the binding signal with HSF1 is 1.14 fold enrichment (6-mer frequency, TF over GST control); with SPIC, 1.12 fold enrichment (6-mer frequency, TF over GST control); in the assay with ELK4, 1.09 fold enrichment (6-mer frequency, TF over GST control); with CRX, 1.38 fold enrichment (6-mer frequency, TF over GST control); with ETV1, 1.07 fold enrichment (6-mer frequency, TF over GST control).
